AC50 and activity, negative = inhibition data for 90 molecules are collected here from PubChem BioAssay AID1851 (National Center for Advancing Translational Sciences (NCATS), 2009).

Structures are written as SMILES. The campaign covered roughly 16,000 compounds. About 5,700 (36%) were called active. Roughly 24% stayed inconclusive and do not appear here. Calls follow the shape of the dose curve; as a rule, active = well fitted curve in the direction sought with a large enough effect; inconclusive = small, poorly fitted or top-dose-only effect, or effect the other way; inactive = no such curve, though single readings can be large or run the other way. Some of the results follow.
% is scaled to controls: 0 for no effect and ±100 for the full control effect.

The target in the assay is Cytochrome P450 1A2 (Homo sapiens) (UniProt P05177). In words: Cytochrome panel assay with activity outcomes. The conditions noted are these: recombinant CYP, pro-luciferin dealkylation, luminescence, p450-cyp1a2; series mostly up to 57.1 µM.
Chain of Cytochrome P450 1A2 (Homo sapiens) (P05177 whole entry, looked up): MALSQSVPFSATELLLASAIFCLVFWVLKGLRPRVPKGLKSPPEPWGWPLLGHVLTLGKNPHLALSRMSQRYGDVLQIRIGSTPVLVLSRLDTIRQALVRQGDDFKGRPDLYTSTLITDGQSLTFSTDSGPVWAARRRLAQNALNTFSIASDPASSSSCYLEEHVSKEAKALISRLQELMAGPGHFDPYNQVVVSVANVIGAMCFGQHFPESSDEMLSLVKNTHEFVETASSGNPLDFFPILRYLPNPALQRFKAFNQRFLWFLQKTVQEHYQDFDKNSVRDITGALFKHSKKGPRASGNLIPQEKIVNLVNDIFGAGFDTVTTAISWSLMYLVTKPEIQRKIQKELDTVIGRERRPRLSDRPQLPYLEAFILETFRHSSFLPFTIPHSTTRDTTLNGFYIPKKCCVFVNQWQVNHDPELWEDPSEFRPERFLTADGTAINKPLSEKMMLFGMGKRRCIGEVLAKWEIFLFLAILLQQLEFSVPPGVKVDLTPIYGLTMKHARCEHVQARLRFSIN
The term AC50 denotes the concentration giving half of the maximal activity seen. As for `COc1cccc(-c2nc(NCc3cccs3)c3ccccc3n2)c1`, the AC50 was 316 nM (active).

On to `Cc1cccc(Nc2ccccc2C(=O)O)c1C`, for which the AC50 is 5010 nM (active).

On to `Cc1ccc(-c2n[nH]c(=S)n2/N=C/c2cccn2C)cc1`, for which the AC50 is 3550 nM (active).

As to `COc1ncc2nc(-c3cc(F)cc(F)c3)c(=O)n(C[C@H]3CCCO3)c2n1`, the AC50 is 3160 nM (active).

As to `O=C(O)[C@@H]1[C@@H](C(=O)NCc2ccncc2)[C@@H]2C=C[C@@H]1O2`, the AC50 was 5010 nM (active).

In the case of `Cn1c(=O)c(-c2ccc(F)c(F)c2)nc2cncnc21`, the AC50 was 158 nM (active).

As for `CS[C@]12C(=O)C[C@]3(C)[C@@H](CC[C@@]3(O)C(=O)CO)[C@@H]1CCC1=CC(=O)CC[C@]12C`, the activity, negative = inhibition was -24.3% [at 2.29 µM] (inactive).

As for `Cc1cc(Cc2cc(Cc3cc(C)cc(C(C)(C)C)c3O)c(C)cc2C)c(O)c(C(C)(C)C)c1`, the activity, negative = inhibition was -17.1% [at 2.29 µM] (inactive).

Take `CCC(NC(=O)Nc1cc(OC)c(OC)c(OC)c1)(C(F)(F)F)C(F)(F)F`: the AC50 entry is “inactive”.

As for `S=c1[nH]c2cc(Cl)ccc2s1`, the AC50 was 2000 nM (active).

As for `COc1ccc(N2CCN(Cc3nc4c(c(=O)n(C)c(=O)n4C)n3CC(C)=O)CC2)cc1`, the AC50 result was “inactive”.

Turning to `O=C1C[C@@H](O)[C@@H](O)[C@@H]2[C@H]3C(=O)N(c4ccc(F)cc4F)C(=O)[C@@H]3CC[C@@H]12`, the activity, negative = inhibition was -7.03% [at 11.4 µM] (inactive).

For the molecule `CCOc1ccc(NC(=O)c2oc3ccccc3c2NC(=O)CC)cc1`, the AC50 is 2000 nM (active).

With `O=C(O)c1cc(=O)[nH]c(=S)[nH]1`, the activity, negative = inhibition is -10.7% [at 2.29 µM] (inactive).

Take `COc1ccccc1CN1CCCC2(CCN(C(=O)c3csnn3)CC2)C1`: the AC50 result was “inactive”.

As to `C[C@@]12CC(=O)[C@@H]3[C@@H](CCC4=CC(=O)CC[C@]43C)[C@@H]1CC=C2CC(=O)O`, the activity, negative = inhibition is -17% [at 11.4 µM] (inactive).

In the case of `Fc1ccc(Nc2nc(-c3ccoc3)nc3ccccc23)cc1`, the AC50 was 316 nM (active).

As to `CN(C)S(=O)(=O)Nc1ccccn1`, the activity, negative = inhibition was -5.82% [at 11.4 µM] (inactive).

In the case of `CC1(C)Cc2c(sc3nc(SCC(=O)NCc4ccccc4)n(-c4ccccc4)c(=O)c23)CS1`, the AC50 result is “inactive”.

With `O=C(/C=C/c1ccc2ccccc2c1)c1ccoc1`, the AC50 is 2240 nM (active).

In the case of `CC(C)(C)CNCCO`, the activity, negative = inhibition is 6.23% [at 2.29 µM] (inactive).

On to `O=C1C(=O)N(Cc2ccc(Cl)c(Cl)c2)c2ccccc21`, for which the AC50 was 12600 nM (active).

For the molecule `C=CCNC(=S)N/N=C/c1ccc(OCc2ccccc2)cc1`, the concentration at half-maximal activity (AC50) is 14100 nM (active).

Regarding `CO[C@H]1COC(=O)[C@H](C)NC(=O)C/C=C\[C@@H](C)[C@@H](NS(=O)(=O)c2ccc(C)cc2)COC(=O)C/C=C\[C@@H]1C`, the activity, negative = inhibition is -0.0135% [at 11.4 µM] (inactive).

Turning to `Nc1ccccc1Nc1ccccc1`, the AC50 was 25100 nM (active).

Consider `CCc1cc2c(c(CC)n1)CCC(=O)N2Cc1ccc(-c2ccccc2-c2nn[nH]n2)cc1`, for which the AC50 entry is “inactive”.

Turning to `c1ccc(Nc2nc(-c3ccoc3)nc3ccccc23)cc1`, the AC50 was 200 nM (active).

As to `CN1CCN(CCCNC(=O)c2ccc(CSCc3cccc(Cl)c3)o2)CC1`, the AC50 entry is “inactive”.

Regarding `CCCNC(=O)OC[C@@H]1O[C@H](CCO/N=C(\C)CCN2CCCCc3nc(C)c(C)cc32)C=C[C@@H]1Oc1ccc(OC)cc1`, the activity, negative = inhibition is 3.81% [at 11.4 µM] (inactive).

For `CCC(C)NC(=O)C1CCCN(C(=O)NC2CCCCC2)C1` (stereo not given), the AC50 result was “inactive”.

With `O=C(Oc1ccccc1)N1CCC2(CC1)CCN(c1ccccc1)CC2`, the AC50 result is “inactive”.

For the molecule `COc1cccc(-c2cc(C(F)(F)F)n3ncc(S(=O)(=O)c4ccccc4)c3n2)c1`, the AC50 result was “inactive”.

As for `N[C@@H](Cc1[nH]nc2ccccc12)C(=O)O`, the activity, negative = inhibition was -19.1% [at 11.4 µM] (inactive).

As for `Cc1cnc(CNc2nc(-c3ccccc3C)nc3ccccc23)cn1`, the AC50 was 3160 nM (active).

As to `Cn1ncc(Cl)c1C(=O)Nc1cccnc1`, the AC50 was 3550 nM (active).

For the molecule `C[C@@H](CSC(=N)N)C(N)=O`, the activity, negative = inhibition was -6.57% [at 2.29 µM] (inactive).

In the case of `OCCN(CO)CO`, the activity, negative = inhibition was -9.46% [at 11.4 µM] (inactive).

As to `Cc1nc2cnc(Nc3ccccc3)nc2n(C2CC2)c1=O`, the AC50 is 1000 nM (active).

Take `O=C(CCNS(=O)(=O)c1cccs1)N1CCc2ccccc2C1`: the AC50 is 15800 nM (active).

Take `CC(C)=CCC/C(C)=C/CO/N=C1/C[C@@H](O)[C@@H](O)[C@@H]2[C@@H]3C(=O)N(Cc4ccc5c(c4)OCO5)C(=O)[C@H]3CC[C@H]12`: the activity, negative = inhibition was -9.49% [at 11.4 µM] (inactive).

On to `CCOC(=O)c1sc(=S)n(-c2cccc(C(F)(F)F)c2)c1SC`, for which the AC50 is 562 nM (active).

For the molecule `Cn1c(=O)c(-c2ccc(Cl)cc2)nc2cncnc21`, the AC50 is 25.1 nM (active).

Turning to `CCOC(=O)N1CCN(S(=O)(=O)c2ccc3[nH]cc(C(=O)O)c(=O)c3c2)CC1`, the AC50 result is “inactive”.

As to `O=C(CSc1nc2ccccc2c(=O)n1CCCC(=O)N1CCCC1)NCc1ccco1`, the AC50 result is “inactive”.

For `CN(C)Cc1cc(Cl)c(O)c(CN(C)C)c1`, the activity, negative = inhibition was -10.7% [at 11.4 µM] (inactive).

As to `Cc1nc2cnc(N3CCOCC3)nc2n(CCC#N)c1=O`, the AC50 was 12600 nM (active).

Regarding `Cc1ccc(N(C(=O)C(F)(F)F)C(C(=O)NC2CCCCC2)c2cccs2)cc1C` (stereo not given), the AC50 entry was “inactive”.

`COc1ncc2nc(-c3ccc(F)cc3)c(=O)n(CCc3ccccc3)c2n1`: the half-maximal activity concentration (AC50) was 398 nM (active).

On to `N=C(N)SCC(=O)O`, for which the activity, negative = inhibition was -10.2% [at 2.29 µM] (inactive).

In the case of `CC1CCC(=NNC(=O)Cc2ccccc2)CC1` (stereo not given), the AC50 entry was “inactive”.

With `FC(F)(F)c1ccccc1-c1ccc2ncnc(NCc3cccnc3)c2c1`, the half-maximal activity concentration (AC50) was 1000 nM (active).

Turning to `CNCCNS(=O)(=O)c1cccc2cnccc12`, the AC50 result is “inactive”.

Regarding `O=S(=O)(Nc1ccc(Cc2ccncc2)cc1)c1ccc(Cl)c(Cl)c1`, the AC50 is 126 nM (active).

For `Cc1ccc(C)c(Cn2c(C(=O)OC(C)C)cc3c2ccn3C)c1`, the AC50 is 12600 nM (active).

On to `CCOc1cc(C)c(S(=O)(=O)Nc2ccc3cn[nH]c3c2)cc1C`, for which the AC50 is 178 nM (active).

Consider `Cc1ccc(-c2nn(-c3ccccc3)cc2CSC(=N)N)cc1`, for which the AC50 is 12600 nM (active).

For the molecule `C#C[C@@]1(OC(C)=O)CC[C@@H]2[C@@H]3CCC4=C[C@@H](OC(C)=O)CC[C@H]4[C@H]3CC[C@]21C`, the AC50 entry was “inactive”.

Take `O=C1/C(=C\c2ccccn2)SC(=S)N1Nc1ncc(C(F)(F)F)cc1Cl`: the half-maximal activity concentration (AC50) was 8910 nM (active).

Turning to `COC(=O)c1cc(C(=O)c2ccc(Cl)cc2Cl)cn1C`, the AC50 is 2510 nM (active).

Regarding `O=C(O)c1cccc(CN2CCCCC2)c1`, the activity, negative = inhibition was -16.7% [at 11.4 µM] (inactive).

On to `COc1ccc(CCNC(=O)C2CCN(S(=O)(=O)c3cccc4nsnc34)CC2)cc1OC`, for which the AC50 result is “inactive”.

`CC(C)CO/N=C1/C[C@@H](O)[C@@H](O)[C@@H]2[C@@H]3C(=O)N(C[C@@H]4CCCO4)C(=O)[C@H]3CC[C@@H]12`: the activity, negative = inhibition was -0.346% [at 11.4 µM] (inactive).

For `CN1C(=O)CC[C@@H]1c1cccnc1`, the AC50 result was “inactive”.

Consider `CO[C@H]1[C@@H](OC(N)=O)[C@H](O)[C@@H](Oc2ccc3c(O)c(NC(=O)c4ccc(O)c(CC=C(C)C)c4)c(=O)oc3c2C)OC1(C)C`, for which the AC50 result is “inactive”.

For `NC(=O)NC(=O)Nc1ccccc1Cl`, the AC50 was 4470 nM (active).

Regarding `COc1ccc2cc1Oc1ccc(cc1)C[C@@H]1c3c(cc(OC)c4c3Oc3cc5c(cc3O4)CCN[C@H]5C2)CCN1C`, the activity, negative = inhibition is -14.6% [at 11.4 µM] (inactive).

Take `CNc1oc(C)nc1S(=O)(=O)c1ccc(C)cc1`: the AC50 result was “inactive”.

Turning to `N#Cc1cccc(-c2nc(Nc3ccncc3)c3ccccc3n2)c1`, the AC50 is 631 nM (active).

As for `Nc1ncc(-c2ccccc2)n1CC1CCCO1` (stereo not given), the concentration at half-maximal activity (AC50) was 15800 nM (active).

For `Cc1cc2cc3c(C)cc(=O)oc3c(C)c2o1`, the AC50 is 1000 nM (active).

In the case of `CCCc1nnc(SCC(=O)N2CCCCC2C)n1CCCOC` (stereo not given), the AC50 result was “inactive”.

As to `O=C(CC1C(=O)NCCN1C(=S)Nc1ccccc1)Nc1ccc2c(c1)OCCO2` (stereo not given), the AC50 result is “inactive”.

As to `Nc1cc2c(nc3c4ccccc4c(N)cc3[n+]2-c2cccc3ccccc23)c2ccccc12` (tested in a mixture with another compound), the AC50 is 1260 nM (active).

Consider `c1cncc(CNc2nc(-c3ccoc3)nc3ccccc23)c1`, for which the AC50 was 398 nM (active).

Consider `c1ccc2sc(SCCSc3nc4ccccc4s3)nc2c1`, for which the AC50 is 794 nM (active).

On to `COc1ncc2nc(-c3cccs3)c(=O)n(CCC#N)c2n1`, for which the AC50 was 6310 nM (active).

On to `O=c1cc(CSc2ccccc2)[nH]c(=S)[nH]1`, for which the AC50 entry was “inactive”.

Turning to `CCCCn1c(SCC(=O)N2CCCC2)nc2c1c(=O)n(C)c(=O)n2C`, the AC50 result was “inactive”.

For `O=c1cc(N2CCCCC2)c(-c2ccccc2)nn1Cc1ccccc1Cl`, the half-maximal activity concentration (AC50) was 1260 nM (active).

In the case of `CS(=O)(=O)N1CCC2(CCCN(C(c3ccccc3)c3ccccc3)C2)CC1`, the AC50 result was “inactive”.

On to `COc1ccc(NC(=O)N2CCCC3(CCN(C(=O)c4ccc(OC)cc4)CC3)C2)cc1`, for which the AC50 entry was “inactive”.

Regarding `Cc1ccc(-n2c(SCC(=O)NCc3ccco3)nc3sc4c(c3c2=O)CC(C)(C)SC4)cc1`, the AC50 result was “inactive”.

In the case of `COc1ncc2nc(CCc3ccccc3)c(=O)n(C)c2n1`, the AC50 is 5010 nM (active).

As to `CCn1c(=O)cc(SCC(=O)N2CCN(C(=O)c3ccco3)CC2)c2ccccc21`, the AC50 entry is “inactive”.

For the molecule `Cc1cccc(-n2c(Cn3nc(C)c([N+](=O)[O-])c3C)n[nH]c2=S)c1`, the AC50 entry is “inactive”.

For `Cc1ncn(-c2ccccc2O)c1C`, the AC50 was 794 nM (active).

With `CCn1c(/C=C2/C(=O)N(C)c3ccccc32)nc2ccccc2c1=O`, the AC50 is 1000 nM (active).

For the molecule `C[C@H]1C[C@H]2[C@H]3CCC4=CC(=O)C=C[C@@]4(C)[C@]3(F)[C@H](O)C[C@]2(C)[C@@]1(O)C(=O)COP(=O)(O)O`, the activity, negative = inhibition is 2.48% [at 11.4 µM] (inactive).

`COc1ccc(-c2cnnc(CCCn3ccnc3-c3ccccc3)n2)cc1`: the activity, negative = inhibition was -12.1% [at 11.4 µM] (inactive).

In the case of `CCn1c(SCc2nc3ccccc3[nH]2)nnc1-c1ccc(OC)cc1`, the AC50 was 25100 nM (active).
